Compound activity as filed in PubChem BioAssay.
Rows were chosen to be rich in hits. Some 5.2% of all compounds tested hit in one or more screens of this group.
Tau fluor counter: counter-screen for tau fibril formation inhibitors; 280,000 compounds, 0.93% hits; tau K18 P301L Alexa594 fluorescence, heparin fibrillization; Potency, µM (series often up to 57.7 µM), for the others: at the highest dose activity change, negative = decrease; note: potency is the fitted concentration of half-maximal effect; nearly all actives have a fitted effect of over 55% in size
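Human K18 P301L tau (15 uM unlabeled plus 0.24 uM Alexa 594-labeled, final) in 100 mM sodium acetate pH 7 was mixed with compound and 20 uM heparin and incubated 6 hr at 37 C.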
Coupling enz: inhibits coupling enzyme system, counter-screen for aldolase hits; coupling enzyme system counterscreen, AmpLite Red fluorescence; activity change, negative = inhibition, % at 58.2 µM, hits read low; 290,000 compounds, 0.67% hits; in the data active = activity change below about -30%
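Fluorescence at 525 nm excitation and 598 nm emission measured inhibition of the coupled detection system without aldolase. Compounds (at 57.5 uM final) were preincubated 10 min at room temperature with coupling enzyme reagent before a 20 min substrate/AmpLite Red step.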
Tau ThT inhib: inhibitors of human tau fibril formation, thioflavin T binding. P10636. recombinant tau K18 P301L, heparin-induced fibrillization, ThT fluorescence. Potency, µM (series often up to 57.4 µM), inactives show at the top dose activity, negative = inhibition, most hits filed as inhibitors. 270,000 compounds, 2.1% hits. AID 1460; note: potency is the fitted concentration of half-maximal effect; nearly all actives have a fitted effect of over 55% in size
Target sequence (P10636 561-689 P618L limits assumed): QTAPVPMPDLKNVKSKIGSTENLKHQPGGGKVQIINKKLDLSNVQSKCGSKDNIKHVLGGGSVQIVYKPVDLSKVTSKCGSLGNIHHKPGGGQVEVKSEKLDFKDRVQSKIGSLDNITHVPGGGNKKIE
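ThT emission at 510 nm, taken 1 hr after adding 30 uM dye, quantifies aggregates formed when 20 uM heparin acts on human tau K18 P301L for 6 hr at 37 C.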
Sfp inh: inhibitors of Bacillus subtilis Sfp phosphopantetheinyl transferase | Q9F4F7 | Biochemical Sfp PPTase activity, qHTS | Potency, µM, for the others: largest response in the series, negative = inhibition, hits mostly inhibitors | 310,000 compounds, 3.5% hits | AID 1490;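 note: the enzyme is Sfp with the accession as filed and its product quenches rhodamine fluorescence; potency is the fitted concentration of half-maximal effect; 0% = enzyme reaction without inhibitor and -100% = no enzyme wells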
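After 15 min at room temperature with compound, 15 nM Sfp received 5 uM rhodamine-CoA plus 12.5 uM BHQ-2-ybbR (50 mM Hepes pH 7.6, 10 mM MgCl2). Rate came from the fluorescence difference over 30 min, ex 525/em 598 nm.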
Tau fibril FP: tau fibrillization inhibition (FP); 280,000 compounds, 0.39% hits; K18 P301L tau heparin fibrillization, Alexa594 FP, 6 h; Potency, µM (series often up to 57.7 µM), for inactives: top-dose activity, negative = inhibition, actives largely listed as inhibitors; P10636; AID 1468; note: potency is the fitted concentration of half-maximal effect; nearly all actives have a fitted effect of over 55% in size
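Steps: dispense K18 P301L tau (15 uM plus 0.24 uM Alexa 594 tracer, final) in pH 7 sodium acetate; add compound; add heparin (20 uM final); incubate 6 hr, 37 C; add ThT (30 uM final); after 1 hr ambient, read FP.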
Active calls of the source: *; ? = inconclusive; / = no result shown; [ ] = remark or other dose. Unless noted, calls come from the whole dose curve; as a rule, active = well fitted curve in the direction sought with a large enough effect; inconclusive = small, poorly fitted or top-dose-only effect, or another doubt; inactive = no such curve, though single readings can be large; an effect the other way counts as inactive or inconclusive. Unless noted, % is set by controls: 0 for no effect and ±100 for the full control effect.

SMILES | Tau fluor counter | Coupling enz | Tau ThT inhib | Sfp inh | Tau fibril FP
NC(=S)N/N=C/c1ncc(C(F)(F)F)cc1Cl | -12.8% | -7.1 | -20.0% | 25.1µM* | -10.1%
COc1cccc(-c2nc(SCC(=O)NC3CCCC3)c(-c3ccccc3)[nH]2)c1 | 25.1µM*[quencher] | / | -14.8% | / | ?
O=[N+]([O-])c1ccc(-c2cnc(SCc3ccccc3Cl)[nH]2)cc1 | 15.8µM*[quencher] | -1.7 | 14.1µM* | 9.9% | -4.0%
CC(CC(=O)O)Nc1ccccc1O (stereo not given) | -8.0% | -17.4 | ? | 35.5µM* | -8.0%
Cc1ccc(/C=C/C(=O)Nn2cnnc2)cc1 | -15.0% | 1.7 | 14.1µM* | 19.6% | ?
COCCNC(=O)c1ccc(-c2nc(CS(=O)(=O)c3ccccc3)c(C)o2)cc1 | 7.0% | / | 9.6% | / | -0.3%
COC(=O)/C(C#N)=C/c1ccc(N2CCOCC2)c([N+](=O)[O-])c1 | -2.1% | 2.4 | -14.3% | -1.0% | 3.0%
COc1cc(OC)c2c(c1)OC1Cc3cc(OC)c(OC)cc3C2O1 (stereo not given) | -18.7%[11.6 µM] | -0.7 | -14.6%[11.5 µM] | -17.2% | -0.9%[11.6 µM]
C(=C\c1ccco1)/c1nc2ccccc2[nH]1 | -3.3% | -2.0 | 4.0% | 39.8µM* | -1.9%
O=C(Nc1ccon1)c1ccc(N2CCCCC2)c([N+](=O)[O-])c1 | -16.3% | 0.2 | ? | 11.8% | -1.7%
O=C(/C(=C/O)N=Nc1cccc(C(F)(F)F)c1)c1ccccc1 | -23.3% | 5.8 | ? | -3.3% | -12.0%
CC(C)c1ccc(NC(=O)CCS(=O)(=O)c2ccc3c(c2)CC(=O)N3C)cc1 | 5.9% | / | 12.2% | / | 3.5%
Cc1ccccc1C(=O)Nc1c(C(=O)Nc2cccc(F)c2)oc2ccccc12 | -27.3% | / | 1.4% | / | ?
CSc1cccc(Nc2cc(C(=O)NCCCN(Cc3ccccc3)C(C)C)c3ccccc3n2)c1 | 3.55µM*[quencher] | / | ? | / | ?
Cc1ccc2c(CN3CCCc4ccccc43)cc(=O)oc2c1C | -19.6% | -52.6* | ? | -24.1% | -6.4%
Cc1ccc(-c2csc(N3CCN(c4ccc5nc(-c6ccncc6)n(CCN6CCCCC6)c5c4)CC3)n2)cc1 | / | -12.8 | / | 56.2µM* | /
Cc1ccc(N=Cc2sc(O)c3ccccc23)c(C)c1 | -28.5% | -0.7 | ? | 22.4µM* | ?
COc1ccccc1NC(=O)Cn1c(=O)n(Cc2ccco2)c(=O)c2oc3ccccc3c21 | 4.4% | / | 18.1% | / | ?
CCC(O)c1nc2ccccc2n1Cc1cccc(Cl)c1 (stereo not given) | -1.7% | / | 6.0% | / | 12.1%
COc1cc(NC(=O)c2cc3ccccc3cc2O)c(OC)cc1Cl | ? | -6.7 | ? | 13.5% | -12.2%
COc1ccc(-c2cn[nH]c2-c2ccc(OCc3ccc(F)cc3)cc2O)cc1OC | 8.91µM*[quencher] | -10.9 | -14.9% | 44.8% | ?
O=C(CSc1ccccc1C(=O)NCCCN1CCCC1=O)NCc1ccco1 | 3.5% | -3.7 | -11.4% | 44.7µM* | 2.1%
COc1ccc(OCCCCN(C)Cc2ccccc2)cc1 | / | 0.6 | / | -26.5% | /
C/C(Cc1ccccc1)=N\NC(=O)c1cccnc1 | -0.3% | 1.7 | -5.3% | 1.6% | 0.2%
O=C(O)c1cc(N(Cc2ccccc2O)Cc2cc(O)ccc2O)ccc1O | ? | -0.9 | 17.8µM* | 17.8µM* | -6.2%
SMILES | Tau fluor counter | Coupling enz | Tau ThT inhib | Sfp inh | Tau fibril FP
CCN(CC)C(=O)CN1CCN(c2ncccn2)CC1 | 7.5% | -7.6 | 2.1% | 89.1µM* | 2.6%
CCOC(=O)N1CCN(Cc2ccc(O)c3ncccc23)CC1 | -23.3% | 1.9 | ? | 23.6% | 3.6%
Fc1ccc2nc(Nc3ccccc3)sc2c1 | ? | 0.7 | 5.2% | 11.5% | 13.3%
O=C(c1ccco1)N1CCC2(CC1)CN(c1cccc(-c3ccccc3)c1)C2 | / | -4.8 | / | ? | /
COc1ccc(OCC(=O)Nc2cc3oc4ccccc4c3cc2OC)cc1 | -2.8% | -5.2 | -11.7% | ? | -1.1%
O=C(COC(=O)c1ccc(Br)o1)Nc1nc2ccccc2s1 | ? | -1.5 | ? | 13.6% | -4.9%
Cc1[nH]c(=S)c(C#N)c(C)c1Cc1ccccc1 | 10.0% | 4.4 | 6.9% | 17.8µM* | 1.3%
S=c1[nH]nc(-c2cnccn2)n1-c1ccccc1 | 5.0% | 8.7 | 3.0% | 56.2µM* | -3.4%
O=C(c1cc(C(F)(F)F)cc(C(F)(F)F)c1)N1CCC2(CC1)CCN(c1ccccn1)CC2 | / | -3.3 | / | 23.9% | /
CCc1ccccc1NC(=O)N1CCC(CN2CCc3ccccc3C2)CC1 | 6.1% | / | 7.1% | / | 4.5%
COc1ccco1 | / | 1.6 | / | 6.3% | /
CC(/C=C/c1ccc(N(C)C)cc1)=N/N=C1/NC(=O)CC(C(=O)Nc2ccc(Cl)cc2)S1 (stereo not given) | 8.91µM*[quencher] | 0.7 | 7.94µM* | 4.9% | -3.0%
N[C@H](CCC(=O)N[C@H](CSN=O)C(=O)NCC(=O)O)C(=O)O | -22.3% | 0.8 | 22.4µM* | 31.6µM* | ?
CCOCCn1c(SC)nc2c1c(=O)[nH]c(=O)n2C | 3.0% | 0.2 | 3.5% | 17.8µM* | -1.7%
COc1ccc(CNC(=S)Nc2ccc3nc(N4CCN(C)CC4)cc(C)c3c2)cc1 | ? | 1.5 | ? | -4.0% | ?
O=C(COC(=O)C1(c2ccc(F)cc2)CCCC1)NCc1ccco1 | -15.2% | -0.5 | -10.6% | 56.2µM* | -9.6%
N/N=C(/Cc1nc2ccccc2[nH]1)c1ccc([N+](=O)[O-])cc1 | -29.6% | 1.5 | 5.01µM* | -23.7% | -2.9%
Cc1ccccc1Nc1nc(NCc2ccco2)c2ccccc2n1 | ? | 0.2 | ? | ? | 13.2%
COc1ccc(-c2noc(-c3ccc(NC4CCCC4)c([N+](=O)[O-])c3)n2)cc1OC | -18.9% | / | 8.8% | / | -7.2%
Cc1ccc2nc(SCc3nc(-c4ccc(Cl)cc4)no3)[nH]c2c1 | 10µM*[quencher] | / | ? | / | 17.8µM*
O=C(Nc1csc([N+](=O)[O-])c1)Nc1ccccc1Cl | 25.1µM*[quencher] | -3.2 | / | 1.6% | -0.1%
CCN1C(=S)SC(=O)C1=C1C=C(C)N(CCOC)C(C)=C1 | -15.8% | -0.4 | ? | 50.1µM* | -8.0%
S=C(NCc1ccccc1)Nc1cccc2cnccc12 | / | -9.0 | / | 56.2µM* | /
COc1ccc(-c2nc3c(Br)c(N)c(Br)cc3o2)cc1 | -19.2% | -4.2 | ? | 22.4µM* | 2.9%
Cc1c(C(=O)OCC(C)C)[nH]c2c1C(=O)CC(c1ccco1)C2 (stereo not given) | -10.4% | -0.4 | ? | 39.8µM* | -0.2%
COc1cc([N+](=O)[O-])c2nccnc2c1 | -3.4% | 1.3 | -1.1% | -3.6% | -0.6%
Cc1ccc(/C=C/C(=O)Nc2sc3c(c2C#N)CCCC3)o1 | -6.3% | -0.1 | -6.8% | 39.8µM* | -6.3%
O=C1CC(c2ccc3c(c2)OCO3)c2ccc(O)cc2O1 (stereo not given) | -5.9%[81.3 µM] | -0.2 | -5.3%[81.4 µM] | 15.8% | 5.4%[81.3 µM]
